This is part of a sample that, as a whole, favours compounds with a hit. Of some 83,000 tested, about 20% had one in any assay.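 How to read the values: 0–100, growth inhibition (40 = 60% inhibited); 0, no net growth; -100 to 0, cell death (-40 = 40% of starting cells died; -100 = all dead).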 Unmarked numbers belong to inactive results. Activity calls are given as the source filed them. How the source made its calls: active means growth percent below 10; inactive means the rest.

Among the test systems are NCI-H23 lung; NCI-H226 lung; NCI-H322M lung; HOP-62 NSCLC; NCI-H460 lung; HOP-92 NSCLC; A549/ATCC NSCLC; 786-0 renal; COLO 205 colon; DU-145 prostate; K-562 leukemia; MALME-3M melanoma; MDA-MB-231 breast; SF-268 CNS; SF-295 CNS; SF-539 CNS; UACC-257 melanoma; M14 melanoma; RXF 393 renal.
Assay in all cases: NCI-60 one-dose screen, 48 h (100 = growth as untreated, 0 = no growth, -100 = all killed)
What all share (settings): 10 µM unless noted

As to `COc1cccc(-c2nc3cc(NC(=O)c4ccc(Cl)c(C#N)c4)ccc3o2)c1`, the growth with NCI-H23 lung is -18.8% (active); with NCI-H226 lung it was 76.1%; with NCI-H322M lung, -13.2% (active); in the assay with HOP-62 NSCLC it was 70.2%; in the assay on NCI-H460 lung, -21.4% (active); in the assay on HOP-92 NSCLC it was 26.5%. The growth in the assay with A549/ATCC NSCLC was -26.7% (active); in the assay with 786-0 renal it was -92.1% (active); in the assay with COLO 205 colon, 28.9%; in the assay with DU-145 prostate it was 8.18% (active); in the assay with K-562 leukemia, 8.47% (active); in the assay on MALME-3M melanoma, -56.5% (active). Moreover, the growth in the assay with MDA-MB-231 breast is 8.99% (active); with SF-268 CNS, -5.11% (active); with SF-295 CNS, 25.3%; with SF-539 CNS, -70.7% (active); in the assay with UACC-257 melanoma, 4.33% (active); in the assay on M14 melanoma, -82.7% (active).
As for `O=C1Nc2ccc(Cl)cc2[C@@](C#CC2CC2)(C(F)(F)F)O1`, the growth is 87.8% in the assay on NCI-H23 lung; 81.4% in the assay on NCI-H226 lung; 80.9% in the assay with NCI-H322M lung; 104% in the assay with HOP-62 NSCLC; 102% in the assay on NCI-H460 lung; 93.2% in the assay on HOP-92 NSCLC. In addition, the growth with A549/ATCC NSCLC is 70.7%; in the assay on 786-0 renal, 96.6%; with COLO 205 colon, 127%; in the assay with DU-145 prostate it was 104%; with K-562 leukemia, 67.3%; with MALME-3M melanoma it was 93.4%. Besides, the growth was 86.5% in the assay with MDA-MB-231 breast; 117% with SF-268 CNS; 82% in the assay on SF-295 CNS; 104% in the assay with SF-539 CNS; 79.9% in the assay on UACC-257 melanoma; 86.2% in the assay on M14 melanoma.
For `O=c1sc2ncnc3ncn1c32`, the growth is 66.1% in the assay with NCI-H23 lung; 61.4% in the assay on NCI-H226 lung; 77.9% in the assay on NCI-H322M lung; 41.8% in the assay with HOP-62 NSCLC; 85.7% in the assay on NCI-H460 lung; 50% with HOP-92 NSCLC. Moreover, the growth in the assay with A549/ATCC NSCLC was 104%; with 786-0 renal it was 34.6%; in the assay with COLO 205 colon, 83.5%; with DU-145 prostate, 33.6%; in the assay with K-562 leukemia, 15.2%; in the assay on MALME-3M melanoma, 73.6%. Besides, the growth in the assay on MDA-MB-231 breast was 43.7%; with SF-268 CNS, 82%; in the assay on SF-295 CNS it was 38.4%; in the assay on SF-539 CNS it was 45.8%; in the assay on UACC-257 melanoma, 88.1%; in the assay on M14 melanoma it was 14.5%.
For `COc1ccc(NC(=O)c2ccc(-c3ccccc3)cc2)c(C(N)=O)c1`, the growth is 94.5% in the assay with NCI-H23 lung; 94.9% in the assay with NCI-H226 lung; 91.6% in the assay with NCI-H322M lung; 103% with HOP-62 NSCLC; 100% in the assay on NCI-H460 lung; 103% in the assay with HOP-92 NSCLC. Besides, the growth in the assay with A549/ATCC NSCLC was 94.1%; in the assay on 786-0 renal, 106%; in the assay on COLO 205 colon it was 110%; in the assay on DU-145 prostate, 102%; in the assay with K-562 leukemia, 92.5%; in the assay with MALME-3M melanoma, 91.6%. Further, the growth with MDA-MB-231 breast is 91.3%; in the assay on SF-268 CNS it was 113%; in the assay on SF-295 CNS it was 99.3%; with SF-539 CNS, 97.4%; with UACC-257 melanoma, 102%; with M14 melanoma it was 110%.
Regarding `c1ccc(CN=C(NCc2ccccc2)NCc2ccccc2)cc1`, the growth with NCI-H23 lung is 42.4%; in the assay on NCI-H226 lung it was 51.1%; in the assay on NCI-H322M lung it was 75.6%; in the assay with HOP-62 NSCLC, 78.6%; in the assay with NCI-H460 lung, 73.4%; in the assay on HOP-92 NSCLC, 48.5%. The growth in the assay on A549/ATCC NSCLC is 47.3%; in the assay on 786-0 renal it was 73.1%; in the assay on COLO 205 colon, 41.3%; in the assay on DU-145 prostate, 66.4%; in the assay with K-562 leukemia, 35.7%; in the assay with MDA-MB-231 breast, 70.8%. The growth in the assay with RXF 393 renal was 91.7%; with SF-268 CNS it was 63.8%; in the assay with SF-295 CNS it was 30%; with SF-539 CNS it was 93.6%; in the assay on UACC-257 melanoma, -13.2% (active); with M14 melanoma it was 52.9%.
With `CN(C)CCCNc1nn2c(=O)c3ccccc3nc2c2ccccc12`, the growth is 54.1% with NCI-H23 lung; 53.4% in the assay on NCI-H226 lung; 61.9% with NCI-H322M lung; 47.5% in the assay with HOP-62 NSCLC; 19.9% with NCI-H460 lung; 23.3% in the assay with HOP-92 NSCLC. The growth was 24% in the assay with A549/ATCC NSCLC; 59% in the assay with 786-0 renal; 37.1% in the assay with COLO 205 colon; 81.4% in the assay on DU-145 prostate; 41% in the assay with K-562 leukemia; 66.4% in the assay on MALME-3M melanoma. Moreover, the growth in the assay on MDA-MB-231 breast was 77.1%; in the assay on SF-268 CNS it was 61%; in the assay with SF-295 CNS, 47.9%; in the assay with SF-539 CNS, 41.2%; with M14 melanoma it was 89.2%.
For `O=C(O)CNC(=O)C1(N2C(=O)c3ccccc3C2=O)CCCC1`, the growth was 101% with NCI-H23 lung; 96.7% in the assay with NCI-H226 lung; 106% in the assay on NCI-H322M lung; 110% with HOP-62 NSCLC; 113% with NCI-H460 lung; 124% in the assay on HOP-92 NSCLC. Besides, the growth in the assay with A549/ATCC NSCLC was 99%; in the assay on 786-0 renal it was 94.1%; in the assay with COLO 205 colon, 112%; with DU-145 prostate, 124%; in the assay on K-562 leukemia, 96.2%; in the assay with MDA-MB-231 breast, 101%. Moreover, the growth in the assay on RXF 393 renal was 95.7%; with SF-268 CNS it was 116%; in the assay with SF-295 CNS it was 102%; in the assay with SF-539 CNS, 118%; with UACC-257 melanoma it was 109%; in the assay with M14 melanoma it was 105%.
With `O=c1c2ccccc2c2nccn2c2cc(Cl)ccc12`, the growth with NCI-H23 lung is 72.6%; in the assay with NCI-H226 lung it was 155%; with NCI-H322M lung, 129%; in the assay with HOP-62 NSCLC, 71.7%; with NCI-H460 lung, 101%; in the assay with HOP-92 NSCLC, 28.8%. The growth in the assay on A549/ATCC NSCLC is 71.7%; in the assay with 786-0 renal, 91.6%; with COLO 205 colon it was 112%; with DU-145 prostate it was 98.1%; in the assay on K-562 leukemia it was 57.7%; with MALME-3M melanoma it was 159%. The growth in the assay with MDA-MB-231 breast is 126%; in the assay on SF-268 CNS it was 91.9%; in the assay on SF-295 CNS, 85.5%; with SF-539 CNS it was 94.2%; with UACC-257 melanoma it was 66.5%; with M14 melanoma, 110%.
